These results are taken from the supplement of paper PMC9492666.

Structures can show the parent of a compound that is named as a salt.

The test system of test [1] is HCC1937. The experiment in a line: relative cell viability, compound alone, vs DMSO (fraction of DMSO control); higher = less growth inhibition. As to conditions: 72 h.
Test [2] concerns MDA-MB-231. The test is described as above. The following applies: 72 h.
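Note: viability read out with the CCK-8 kit in 96-well plates, screening a set of 303 compounds acting on lipid metabolism targets.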

Regarding `CCCCCCCCCCCCCCOc1ccc(C(=O)O)o1`, the relative cell viability amounted to 1.07 in test [1] and 1 in test [2].
For `Cc1cc(N2C[C@@H](C)N[C@@H](C)C2)ncc1-c1ccc(-c2nc3c(ccn3C)c(=O)[nH]2)cc1`, in that order: 0.855 and 1.05.
Turning to `CC(C)c1cc(C(C)C)c(CC(=O)NS(=O)(=O)Oc2c(C(C)C)cccc2C(C)C)c(C(C)C)c1` [Avasimibe], the values for the relative cell viability in test [1] and in test [2] were 0.707 and 0.832, respectively.
As for `Cc1nc2ccc(NCc3cccc(C(F)(F)F)c3)cc2n(CCNC(=O)CO)c1=O`, the relative cell viability in test [1] amounted to 0.667; in test [2] it was 0.835.
For the compound `COP(=O)(OC)OC(c1ccc(Cl)cc1)P(=O)(OC)OC` (configuration not stated) [Mifobate], the relative cell viability in test [1] is 1.18; in test [2] it was 1.2.
For `Cc1cc(SCc2sc(-c3ccc(C(F)(F)F)cc3)nc2C)ccc1OCC(=O)O`, in that order: 0.916 and 0.857.
For `C=C(C)[C@@H]1CCC2=CC(=O)C[C@@H](C)[C@]2(C)C1` [Nootkatone], in that order: 0.882 and 1.02.
Take `CC1(C)C[C@H]2C3=CC[C@@H]4[C@@]5(C)CC[C@H](O)[C@@](C)(CO)[C@@H]5CC[C@@]4(C)[C@]3(C)C[C@H](O)[C@@]2(CO)[C@@H](O)[C@@H]1O` [Gymnemagenin]: the relative cell viability in test [1] amounted to 1.13; in test [2] it was 1.04.
For `CCCCCCCCCCCCCCOc1ccc(C(=O)OCC(=O)N(C)CC(=O)OCC)o1` [Olumacostat Glasaretil], in that order: 0.812 and 0.863.
For `COc1cc(F)c(C(C)C)cc1-c1ccc(C(F)(F)F)cc1CN1C(=O)O[C@H](c2cc(C(F)(F)F)cc(C(F)(F)F)c2)[C@@H]1C` [Anacetrapib], in that order: 0.72 and 0.877.
On the same counts, the results for `CC1=C(/C=C/C(C)=C/C=C/C(C)=C/C=C/C=C(C)/C=C/C=C(C)/C=C/C2=C(C)C(=O)[C@@H](O)CC2(C)C)C(C)(C)C[C@H](O)C1=O` [Astaxanthin] are 1.01 and 1.13.
With `NC(=O)c1cccc(-c2cccc(OC(=O)NC3CCCCC3)c2)c1`, the relative cell viability in test [1] was 0.822; in test [2] it was 1.02.
As to `CN(C)c1cccc(-c2c3c(=O)n(-c4ccccc4Cl)[nH]c3cc(=O)n2C)c1`, the relative cell viability in test [1] was 0.903; in test [2], 0.974.
For `CN(C)C(=N)NC(=N)N` [Metformin hydrochloride], in that order: 0.98 and 0.95.
For `O=C(O)CN(CC(=O)O)c1ccccc1OCCOc1ccccc1N(CC(=O)O)CC(=O)O`, in that order: 0.633 and 0.899.
For `COC(=O)CN(c1ccc(CN(c2ccc(OCc3ccc(C)cc3)c(C(=O)OC)c2)S(=O)(=O)Cc2ccccc2)cc1)S(C)(=O)=O`, in that order: 0.894 and 0.921.
In the case of `O=C(Nc1cnccc1Cl)N1CCN(Cc2ccc3c(c2)OC(F)(F)O3)CC1`, the relative cell viability in test [1] amounted to 0.747; in test [2], 0.771.
On to `CCCCCCCCCCCCC/C=C/[C@@H](O)[C@@H](N)CO`, for which the figures for the relative cell viability in test [1] and in test [2] were 0.331 and 0.792, respectively.
For `COc1ccc(/C=C/c2cc(O)cc(O[C@@H]3O[C@H](CO)[C@@H](O)[C@H](O)[C@H]3O)c2)cc1` [Deoxyrhapontin], in that order: 0.932 and 0.995.
On to `C[N+](C)(C)CC(O)CC(=O)[O-]` (stereo not drawn) [L(-)-Carnitine], for which the values for the relative cell viability in test [1] and in test [2] were 0.738 and 0.876, respectively.
Turning to `CCc1ccc(N(CC(C)C)S(=O)(=O)c2ccc(OCC3CCOCC3)c(CO)c2)cc1`, the relative cell viability in test [1] was 0.954; in test [2] it was 0.939.
For `CCOC(=O)c1c(NC(=O)CN2CCN(C(=O)c3ccco3)CC2)sc2c1CCC2`, in that order: 0.857 and 0.967.
On the same counts, the results for `CCOC(=O)C(C)(C)Oc1ccc(Cl)cc1` [Clofibrate] are 1.15 and 0.9.
For `CCCc1cc(-c2nc(-c3ccc(NS(C)(=O)=O)cc3)cs2)ccn1`, the relative cell viability came to 0.669 in test [1] and 0.926 in test [2].
For `COC(=O)c1cc(Cl)c(O)c(S(=O)(=O)Nc2cc(-c3ccccc3)c(F)cc2F)c1`, in that order: 0.737 and 0.833.
For `O=C(O)CC[C@H](O)C(=O)O` [L-2-Hydroxyglutaric acid disodium], in that order: 1.04 and 1.
For `O=C(O)/C=C/c1ccc(O)c(O)c1` [Caffeic Acid], in that order: 0.72 and 0.874.
For the compound `NC(=O)c1cnccn1` [Pyrazinamide], the relative cell viability in test [1] was 0.654; in test [2] it was 0.841.
For `Cc1cc(C)c(S(=O)(=O)N(CCc2cccc(Br)c2)Cc2ccc(-c3cccc(S(C)(=O)=O)c3)cc2)c(C)c1`, in that order: 0.708 and 0.862.
On the same counts, the results for `O=C(CC(C(=O)O)c1c[nH]c2ccccc12)c1ccc(F)cc1F` (configuration not stated) [Mitochonic acid 5] are 1.26 and 1.19.
For `Cc1cc([N+](=O)[O-])ccc1NS(=O)(=O)c1cc(Cl)ccc1Cl`, in that order: 0.579 and 0.795.
Turning to `CC(C)(Oc1ccc(C2CC2(Cl)Cl)cc1)C(=O)O` (configuration not stated) [Ciprofibrate], the results for the relative cell viability in test [1] and in test [2] were 1.15 and 0.937, respectively.
For `C[C@H]1N=C(N(C)C)N=C(N)N1` [Imeglimin hydrochloride], in that order: 0.912 and 0.838.
On the same counts, the results for `CCNC1(C(N)=O)CCN(c2ncnc3c2nc(-c2ccccc2Cl)n3-c2ccc(Cl)cc2)CC1` [Otenabant] are 0.906 and 0.915.
On the same counts, the results for `O=C(O)Cn1nnc(-c2cc(N3CCC(Oc4cc(F)ccc4Br)CC3)no2)n1` are 0.842 and 0.882.
On to `CC(C)=CCC(O)C1=CC(=O)c2c(O)ccc(O)c2C1=O` (single isomer, unassigned; (+)) [(+)-Shikonin], for which the relative cell viability came out at 0.2 in test [1] and 0.529 in test [2].
